Experimental data taken from PubChem BioAssay AID1789 (The Scripps Research Institute Molecular Screening Center, 2009).
Hit rate of the full screen: of about 290,000 compounds, about 2,700 (0.93%) were called active.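 How the source made its calls: active means inhibition above the screen-wide mean plus 3 SD, computed separately per campaign (cut at about 16% in these data); inactive means the rest.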 The full list was thinned out, with actives kept by preference.

tested on: Heat shock protein HSP 90 (rabbit reticulocyte lysate; luciferase refolding); experiment: inhibitors of HSP90 chaperone activity – cell lysate, luminescence, primary screen (AID 1789); details: 3 h, at 5.6 µM, hits give high values;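 further: 0% = DMSO wells and 100% = 60 µM geldanamycin wells; inhibitors lower the luminescence because luciferase stays unfolded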

inhibition, inactive:
CCC1Oc2ccccc2N(CC(=O)NCCCN2CCN(CC)CC2)C1=O (configuration not stated) -0.16%
COc1cc(C2CC(=O)c3cnc(NC(C)=O)nc3C2)cc(OC)c1OC (configuration not stated) -1.32%
CCC(C)(C)n1nnnc1C(c1ccc(OC)c(OC)c1)N1CCN(C(=O)c2ccco2)CC1 (configuration not stated) -0.49%
CCOc1ccccc1NS(=O)(=O)c1c[nH]c(C(=O)OC)c1 -0.36%
Brc1ccc2nc(N3CCCC3)sc2c1 7.29%
Cc1ccc(S(=O)(=O)N(CCCN(C)C)Cc2ccc3c(c2)OCO3)cc1 -1.45%
O=C(CCCC(=O)N1CCN(c2cccc(Cl)c2)CC1)c1ccccc1 -3.4%
Cc1ccccc1OCC(=O)N(Cc1cccc(F)c1)C1CCS(=O)(=O)C1 (configuration not stated) -1.03%
O=C(NC1CCCCC1)C1c2ccccc2C(=O)N1Cc1ccco1 (configuration not stated) -0.31%
CCn1c(CC(=O)Nc2ccccc2C)nnc1SCC(=O)NC1=NCCS1 3.37%
Cc1ccc2cc(/C=N/Nc3ccc(C(=O)O)cc3)c(Cl)nc2c1 1.97%
COc1cc(/C=C(\C#N)c2nc3ccccc3[nH]2)ccc1O -1.74%
CN1CCN(S(=O)(=O)c2cccc(C(=O)O)c2)CC1 -1.11%
O=S(=O)(Nc1ccccc1Cl)c1cccc2nsnc12 -0.91%
Clc1c(OCCCn2ccnc2)ccc2ccccc12 1.78%
O=C(Nc1ccccc1)c1ccc(NC(=O)c2cccs2)cc1 1.79%
COc1ccc(Cl)cc1C(=O)NCC#N -11.2%
O=C(N/N=C/c1ccoc1)c1ccc(Cl)cc1Cl -0.55%
CC(=O)NS(=O)(=O)c1ccc(N/C(N)=N/c2nc(C)cc(C)n2)cc1 -3.21%
COc1ccc(C(=S)Nc2ccccc2)cc1 -0.81%
Cc1ccc(/C=C2/SC(=S)N(CCC(=O)NCCCN3CCOCC3)C2=O)cc1 -1.06%
Cc1ccc(NC(=O)C(=O)NCc2ccco2)c(C)c1 -1.76%
Cc1cccc(C(=O)N2CCCC(Nc3ccc(C(C)C)cc3)C2)n1 (configuration not stated) 2.58%
CCOc1cc2ccccc2cc1C(=O)Nc1ccccn1 -0.82%
COCCC(=O)N1CCC(Oc2ccc(C(=O)NCc3ccon3)cc2)CC1 -1.71%
O=C(NC1=NCCS1)[C@H](Cc1ccccc1)N1C(=O)c2ccccc2C1=O 3.87%
COc1ccc(Cl)cc1-n1c(=S)sc2c(=O)n(-c3ccc(F)cc3)c(SCC(=O)O)nc21 -4.32%
COc1ccc(Nc2ncnc3sc(-c4ccccc4)cc23)c(OC)c1 -1.63%
Cc1cc(C)n2nc(SCC(=O)NC(=O)NCc3ccco3)nc2n1 0.53%
CCOC(=O)c1cc(Sc2ccccc2N)cc(C(=O)OCC)n1 7.9%
CCOCCOC(=O)C1=C(C)NC(=O)NC1c1ccc2c(c1)OCO2 (configuration not stated) -3.33%
COc1ccc(OC)c(NC(=O)c2cccc(S(=O)(=O)N3CCN(C(C)=O)CC3)c2)c1 0.82%
Cc1cc(C)nc(/N=C2\NC(=O)CC(C(=O)O)N2c2ccc(Cl)cc2Cl)n1 (configuration not stated) 3.62%
Cc1nc2ccc(C(=O)N(C)CC3CCCN(CCc4ccc(Cl)cc4)C3)cc2[nH]1 (configuration not stated) -8.86%
CCOC(=O)c1sc(NC(=O)c2sc(C)nc2C)nc1C 9.21%
CCOC(=O)CSc1nc2ccc(C)cc2n2cnnc12 -0.11%
O=C(C1CCCN(S(=O)(=O)c2ccc([N+](=O)[O-])cc2)C1)N1CCCCC1 (configuration not stated) 6.54%
O=C(Nc1cccnc1)c1cccc(S(=O)(=O)N2CCCC2)c1 -0.49%
CNC(=S)N/N=C/c1ccc(N2CCOCC2)s1 5.17%
CC(=O)Nc1nc(C)c(-c2csc(Nc3ccc(S(N)(=O)=O)cc3)n2)s1 -0.54%
Cc1cccc(C(=O)NCCCN(C)CCCNC(=O)c2cccc(C)c2)c1 -1.31%
O=S(=O)(c1ccccc1)c1nc(-c2ccccc2)oc1NCCCN1CCOCC1 -4.19%
O=C(NCCCN1CCCC1=O)C(=O)NCC1OCCN1S(=O)(=O)c1ccc(Br)cc1 (configuration not stated) -3.67%
O=S(=O)(Cc1cc(Cl)nc(-c2cccnc2)n1)c1ccccc1 -1.01%
Cc1ccc(N/C=C/C(=O)c2ccccc2)cc1C -2.61%
C/C(=N\NC(=O)Cc1ccc(Cl)cc1)c1ccccn1 1.95%
COc1ccc(S(=O)(=O)NC(C)c2ccccc2)cc1C(=O)N1CCCCC1 (configuration not stated) -0.07%
COc1ccc(OCCCC(=O)NCCc2ccccc2)cc1 -4.96%
O=C(NC1CCCC1)C(c1c(F)cccc1Cl)N(C(=O)c1csnn1)C1CC1 (configuration not stated) -3.16%
COc1ccc(C(=O)NC2CCN(C(=S)Nc3ccccc3)CC2)cc1 3.9%
O=C(C1CCC(=O)N(C2CC2)C1)N1CCN(c2ccc(Cl)cc2)CC1 (configuration not stated) 0.69%
CCN(CC)CCNc1nc(-c2ccc(OC(F)F)cc2)c(C)s1 1.64%
CCOc1cccc(/C=C/c2ccc3ccccc3n2)c1OC(C)=O 11.8%
CC(C)C[C@H](NC(=O)C1CC(=O)N(c2ccc3c(c2)OCCO3)C1)C(=O)NC1CCCC1 (some centres not stated) -1.77%
Cc1ccc(Sc2cc(C(=O)c3ccccc3C(=O)O)ccc2[N+](=O)[O-])cc1 -2.36%
Cc1ccc(-c2noc(CNC(=O)c3ccoc3C)n2)cc1 4.35%
COc1ccc(CNS(=O)(=O)c2cc(-c3cc(C)no3)ccc2C(C)C)cc1 6.8%

inhibition, active:
CC(C)CNC(=O)CC(NCC(C)C)C(=O)O (configuration not stated) 21.9%
O=C(Nc1nc2ccccc2s1)c1ccc2c(c1)OCO2 21.8%
COc1cc(NS(=O)(=O)c2ccc3ccccc3c2)c2ncccc2c1 17.1%
O=[N+]([O-])/C=C/c1ccc2c(ccn2Cc2ccccc2)c1 21.8%
COc1ccc(C(=O)Nc2ccccc2C(=O)N/N=C/c2ccc(O)c(OC)c2)cc1 89%
COCc1cc(=O)[nH]c2cc(NC(=O)C(F)(F)F)c(C)cc12 43.6%
CCS(=O)(=O)c1cc([N+](=O)[O-])c(Sc2ccccc2N)s1 20.8%
COc1ccc(CNC(=O)/C(C#N)=C/c2cccc(OC)c2OC)cc1 31.1%
CCCCCc1ccc(-c2ccc(C(=O)O)cc2)nc1 61.1%
Cc1ccc(Nc2nc(-c3ccc(O)cc3O)cs2)nc1 28.1%
CCOC(=O)c1nc(C)n(-c2ccc(Cl)cc2Cl)n1 17.8%
CCc1nc(SCC(=O)Nc2ccccc2OC)n[nH]1 37.9%
CCc1ccc(Nc2ncc3c(n2)CC(c2ccco2)CC3=O)cc1 (configuration not stated) 22%
CCCOc1ccc(C(=O)NCCc2ccccc2)cc1 20.7%
CCN(CC)C(=O)c1sc2nc(-c3ccccc3)ccc2c1N 16.5%
